From PubChem BioAssay AID624483 (NMMLSC, 2012)
Screen size: about 360,000 compounds; about 11,000 (3.1%) were called active. Roughly 2% stayed inconclusive and do not appear here. The list comes from a sample in which actives are over-represented; it also holds similar structures and randomly drawn compounds. Values without a mark were called inactive. Rule as the data show it: active = fluorescence intensity above about 16000; inconclusive = no clear call, values can overlap the other calls; inactive = below that.

Test: compound fluorescence in toxin protease inhibitor counterscreen, primary screen, artefact control for toxin protease inhibitor project, biochemical, multiplex microsphere, HTS (AID 624483)
Conditions: compound autofluorescence counterscreen, microsphere flow cytometry; active compounds read high

| Compound | fluorescence intensity |
| --- | --- |
| Cn1c(Nc2ccc(F)cc2)nc2cc(-c3ccsc3)sc2c1=O | 3640 |
| O=C(NC(c1ccc(Cl)cc1)c1cnccn1)C1CCN(Cc2ccc(Cl)cc2)CC1 (stereo not drawn) | 4620 |
| Cc1ccc2[nH]c3c(=O)n(CC(=O)NCCc4ccc(Cl)cc4)ncc3c2c1 | 5710 |
| O=C(NCc1cccnc1)c1ccc2nc([C@@H]3O[C@H](CO)[C@H](O)[C@H](O)[C@H]3O)[nH]c2c1 | 3590 |
| O=C(CCCN1C(=O)c2ccccc2C1=O)Oc1ccc(Cl)cc1 | 2140 |
| Cc1cc(NC(=O)c2cnn3cccnc23)n(-c2ccccc2)n1 | 19500 (active) |
| O=C(NCc1ccc2c(c1)OCO2)C1CCCN(S(=O)(=O)c2cccs2)C1 (stereo not drawn) | 5650 |
| CC(C)(C)Cc1c(C2CCCCC2)nc2ccc(Br)cn12 | 5440 |
| Cc1ccc(Cn2cc(CN3CC(N4CCN(C)CC4)CS3(=O)=O)nn2)cc1 (stereo not drawn) | 5630 |
| CCCCSc1nnc(-c2ccc(C)cc2)o1 | 11000 |
| C[C@@H]1NC(=O)[C@@]2(C)[C@@H](c3ccccc3)[C@H]3COc4ccccc4[C@@H]3N2C1=O | 3420 |
| CC(C)[C@@H](C(=O)OCC(=O)c1ccc2c(c1)NC(=O)CO2)N1C(=O)c2ccccc2C1=O | 3880 |
| CC1CCCC(NC(=O)c2cccc(N3CCCC3=O)c2)C1C (stereo not drawn) | 2560 |
| Cc1ccc(NC(=O)CCNS(=O)(=O)c2ccc3c(c2)oc(=O)n3C)cc1C | 22000 (active) |
| CC(=O)NC(c1cccc(F)c1)c1nc(-c2cccc(F)c2)cs1 (stereo not drawn) | 2910 |
| Fc1ccc2nc(-c3ccccc3)nc(SCc3nnc(-c4ccccc4)o3)c2c1 | 4280 |
| CCCNC(=O)C1(C)CCCN(C(=O)c2cccc(OC(C)=O)c2C)C1 (stereo not drawn) | 2790 |
| CN(C)c1cccc(NC(=O)c2ccc(-c3ccc(F)c(F)c3)c3ccoc23)c1 | 3910 |
| O=C(NCCCN1CCOCC1)c1cc(-c2cccc(O)c2)on1 | 2910 |
| O=C(C1CCCO1)N(Cc1ccccc1)c1ccccc1 (stereo not drawn) | 16100 (active) |
| CC(=O)Nc1cccc(NC(=O)CSc2nccn2Cc2ccc(F)cc2)c1 | 6150 |
| COc1ccc2oc(=O)cc(CN3CCOCC3)c2c1 | 4180 |
| Cc1nc(N)[nH]c(=O)c1Oc1cccc(C(F)(F)F)c1 | 6010 |
| CSc1ccc(CCNC(=O)CS(=O)(=O)Cc2nc(-c3ccccc3F)oc2C)cc1 | 5680 |

| Compound | fluorescence intensity |
| --- | --- |
| CCc1c(O)nc(SCC(=O)Nc2ccccc2)n(C(C)CC)c1=O (stereo not drawn) | 9640 |
| CCn1c(CN2C(=O)CSc3ccccc32)n[nH]c1=S | 6470 |
| O=C(CC1NCCNC1=O)Nc1ccc(Oc2ccccc2)cc1 (stereo not drawn) | 16900 (active) |
| O=C(Nc1ccc2sc3ccccc3c(=O)c2c1)c1ccccc1Cl | 2540 |
| CC(=O)Nc1ccc(SCC(=O)Nc2ccccc2Oc2ccccc2)cc1 | 2020 |
| CCCCC(=O)N(C)c1c(CC)nc2c(OCc3ccc(Cl)cc3Cl)cccn12 | 3970 |
| CN(Cc1nc2ccccc2c(=O)[nH]1)Cc1cc(=O)oc2ccc3ccccc3c12 | 10600 |
| CCN(CC(=O)NC(C)C)C(=O)CCNC(=O)c1ccc(Cl)cc1 | 23900 (active) |
| COCC(C)n1c(SCC(=O)NC2CCCCC2C)nc2ccccc2c1=O (stereo not drawn) | 2940 |
| CNC(=S)NNC(=O)c1sccc1OCc1ccccc1 | 22300 (active) |
| CC1(C(=O)Nc2cccc3c2CCCC3)CCN1C(=O)CCc1ccc(Cl)cc1Cl (stereo not drawn) | 3570 |
| N[C@@H](Cc1c[nH]c2ccccc12)c1nnc(SCc2c(F)cccc2Cl)o1 | 22800 (active) |
| CC1(C)CC(=O)C=C(c2ccccc2CO)C1=O | 3370 |
| COc1ccc(-c2cc(NC=O)c3ncc(-c4ccccc4)n3c2)cc1OC | 4190 |
| CCOC(=O)C1=C(CSc2nccn2C)NC(=O)NC1c1ccc(OC)cc1 (stereo not drawn) | 24300 (active) |
| O=C(CN(C(=O)c1nsc(Cl)c1Cl)c1cccc(F)c1)NC1CCCC1 | 4350 |
| Cc1cc(N2CCN(c3ccc(F)cc3)CC2)n2ncnc2n1 | 3960 |
| Cc1ccc(NCc2n[nH]c(=S)n2-c2ccccc2)cc1Cl | 4580 |
| CCCC1NC(=S)NC(C)=C1C(C)=O (stereo not drawn) | 4600 |
| CCCCc1ccc(S(=O)(=O)NC(=O)C2(C)CCN2C(=O)c2c(C)noc2C)cc1 (stereo not drawn) | 2860 |
| CC(=O)Nc1ccc(NC(=O)CCCNC(=O)c2ccc(Cl)cc2)cc1 | 5820 |
| COc1ccc(-c2cc(NC=O)c3ncc(-c4cc(OC)c(OC)c(OC)c4)n3c2)c(OC)c1 | 3920 |
| Cc1ccc(C(c2nnnn2CS(=O)(=O)c2ccc(C)cc2)N2CCC(C)CC2)cc1 (stereo not drawn) | 4360 |
| CN1CCN(C(=O)c2ccc(-c3cc4nc(NCc5cccnc5)n(C)c(=O)c4s3)cc2)CC1 | 3940 |

| Compound | fluorescence intensity |
| --- | --- |
| Cc1cccc(CN2CCN(C3CN(Cc4cn(Cc5ccccc5F)nn4)S(=O)(=O)C3)CC2)c1 (stereo not drawn) | 6290 |
| Nc1ncnc2c1ncn2[C@@H]1O[C@H](C(=O)N2CCSC2)[C@@H](O)[C@H]1O | 5590 |
| Fc1ccccc1OCCCCn1cncn1 | 5750 |
| Cc1cc(C)nc(NNC2=CC(=O)CC(C)(C)C2)n1 | 2520 |
| OC[C@@H]1CN(Cc2ccc(Cl)cc2)C[C@H](n2cnc3c(NCc4ccncc4)ncnc32)O1 | 3720 |
| CCc1ccnc(NS(=O)(=O)c2ccc3c(c2)OCCO3)c1 | 6030 |
| O=C(O)c1ccccc1-c1cccc2nncn12 | 3820 |
| Cc1oc(-c2ccccc2Cl)[n+]([O-])c1C | 25200 (active) |
| O=C(CCC(=O)OCc1ccc(Cl)cc1)Nc1ccccc1 | 2700 |
| COc1ccc(S(=O)(=O)NC(=O)C2(C)CCN2C(=O)c2ccccc2CCc2ccccc2)cc1 (stereo not drawn) | 3970 |
| COc1ccc(NC(=O)CN(C)S(=O)(=O)c2ccccc2)cc1OC | 16600 (active) |
| Cc1noc(C)c1C(=O)OCC(=O)/C=C1\N(C)c2ccccc2C1(C)C | 23200 (active) |
| Cc1cc(C)nc(NC(=O)Nc2ccccc2C(F)(F)F)n1 | 21400 (active) |
| CS(=O)(=O)N1CCN(c2ccc(C(=O)NC3C4CC5CC(C4)CC3C5)cc2[N+](=O)[O-])CC1 (stereo not drawn) | 17000 (active) |
| CN1OC[C@@H]2CN(S(=O)(=O)c3cccc4ccccc34)[C@H](c3ccc(N4CCCCC4)cc3)C[C@@H]21 | 25600 (active) |
| O=C1CN(C(=O)COC(=O)/C=C/c2ccc(F)cc2)c2ccccc2N1 | 2990 |
| COc1ccc(CN2CN(C(C)C)CSC2=S)cc1 | 24500 (active) |
| CCCS(=O)(=O)NC(=O)C1(C)CCCN(C(=O)c2ccnc(Cl)c2)C1 (stereo not drawn) | 3780 |
| OC(c1ccc(Cl)cc1)C(CN1CCOCC1)c1ccccc1 (stereo not drawn) | 3680 |
| CCc1cc(=O)oc2cc(C)cc(OCC(=O)N3CCC[C@@H]3C(=O)O)c12 | 5750 |
| Cc1cccnc1C(NC(=O)C1CCN(Cc2ccc(Cl)c(Cl)c2)CC1)c1ccc(Cl)cc1 (stereo not drawn) | 3480 |
| COc1ccc(CN2CCC(C)(Oc3cccc(F)c3)C2)c2ccccc12 (stereo not drawn) | 3240 |
| CCOC(=O)C1C(=O)NC(N2CCN(c3ccccc3)CC2)=NC1c1ccco1 (stereo not drawn) | 23400 (active) |
| CCc1nc2nc(C)c(NS(=O)(=O)c3ccc4c(c3)CCCC4)c(=O)n2[nH]1 | 4030 |

| Compound | fluorescence intensity |
| --- | --- |
| CCOC(=O)c1sc(N)c(C#N)c1COC(=O)C1=COCCO1 | 4150 |
| O=C(NC1CCCC1)C(c1ccco1)N(C(=O)c1csnn1)c1ccccc1 (stereo not drawn) | 3410 |
| O=P(c1cccs1)(c1cccs1)c1cccs1 | 22500 (active) |
| O=C(CCc1nc2sc3c(c2c(=O)[nH]1)CCCC3)NCC(=O)Nc1ccccc1Br | 3820 |
| Nc1nc2c(ncn2[C@@H]2O[C@H](CNCc3ccc(OCCCN4CCOCC4)cc3)[C@@H](O)[C@H]2O)c(=O)[nH]1 | 6030 |
| Cc1ccc(S(=O)(=O)NCCC(c2ccccc2)c2ccccc2)cc1C(=O)O | 3790 |
| Cc1ccc(CNC(=O)C2CCN(S(=O)(=O)c3ccc4nc5c(c(C(=O)O)c4c3)CC(C)CC5)CC2)cc1 (stereo not drawn) | 5690 |
| CCOC(=O)CN1C(=O)C(=O)c2cc(C)ccc21 | 3160 |
| Cc1cc(OCC(=O)N2CCN(c3ncccn3)CC2)ccc1Cl | 4880 |
| O=C1NC[C@H](CCCCN2C[C@H](Cc3ccc(O)cc3)N(CCc3ccccc3)C(=O)C2=O)N(CCc2ccccc2)C1=O | 5840 |
| COc1ccccc1CNC(=O)c1cc(-c2cc(Cl)ccc2C)n[nH]1 | 3000 |
| Cc1cccc2cc(CN(Cc3nnnn3Cc3ccccc3)C3CCCC3)c(=O)[nH]c12 | 7870 |
| NC(=O)CC(NC(=O)Cc1cccc2ccccc12)c1ccc(NCc2cc(F)ccc2F)c([N+](=O)[O-])c1 (stereo not drawn) | 4100 |
| C=CCn1c(COc2cccc3cccnc23)nnc1SCC(=O)OC | 21200 (active) |
| Nc1[nH]c(C(=O)c2ccccc2)c(-c2ccc(Br)cc2)c1C(=O)NC1CC1 | 4400 |
| C#CC(C)(C)NC(=O)CSc1nc2c(c(=O)n(C)c(=O)n2C)n1CCCC | 5580 |
| CCCNC(=S)N1CCCC(c2nc3ccccc3[nH]2)C1 (stereo not drawn) | 4060 |
| C=CCC[C@H](CCCCC)OC(=O)/C=C/[C@H](O)[C@@H](O)C[C@@H](O)CC=C | 4110 |
| O=C(CSc1ncccn1)N1CCCC1 | 5480 |
| Cc1cc(N2C(=O)c3ccc(C(=O)NCc4ccccc4)cc3C2=O)no1 | 17400 (active) |
| COC(=O)c1sc(=S)n(-c2ccccc2)c1N | 20900 (active) |
